Bioassay records from PubChem BioAssay.
EPAC1 ag val = Validation qHTS for agonist of cAMP-regulated guanine nucleotide exchange factor 3 (EPAC1); EPAC1 Rap1b BODIPY-GDP exchange, fluorescence; Potency, µM, inactives show max response, positive = active, most hits filed as activators; actives 1% (n = 16,000); AID 1645883, 2021; note: nearly all actives have a fitted effect of over 70% in size
Target sequence (O95398 whole entry, looked up): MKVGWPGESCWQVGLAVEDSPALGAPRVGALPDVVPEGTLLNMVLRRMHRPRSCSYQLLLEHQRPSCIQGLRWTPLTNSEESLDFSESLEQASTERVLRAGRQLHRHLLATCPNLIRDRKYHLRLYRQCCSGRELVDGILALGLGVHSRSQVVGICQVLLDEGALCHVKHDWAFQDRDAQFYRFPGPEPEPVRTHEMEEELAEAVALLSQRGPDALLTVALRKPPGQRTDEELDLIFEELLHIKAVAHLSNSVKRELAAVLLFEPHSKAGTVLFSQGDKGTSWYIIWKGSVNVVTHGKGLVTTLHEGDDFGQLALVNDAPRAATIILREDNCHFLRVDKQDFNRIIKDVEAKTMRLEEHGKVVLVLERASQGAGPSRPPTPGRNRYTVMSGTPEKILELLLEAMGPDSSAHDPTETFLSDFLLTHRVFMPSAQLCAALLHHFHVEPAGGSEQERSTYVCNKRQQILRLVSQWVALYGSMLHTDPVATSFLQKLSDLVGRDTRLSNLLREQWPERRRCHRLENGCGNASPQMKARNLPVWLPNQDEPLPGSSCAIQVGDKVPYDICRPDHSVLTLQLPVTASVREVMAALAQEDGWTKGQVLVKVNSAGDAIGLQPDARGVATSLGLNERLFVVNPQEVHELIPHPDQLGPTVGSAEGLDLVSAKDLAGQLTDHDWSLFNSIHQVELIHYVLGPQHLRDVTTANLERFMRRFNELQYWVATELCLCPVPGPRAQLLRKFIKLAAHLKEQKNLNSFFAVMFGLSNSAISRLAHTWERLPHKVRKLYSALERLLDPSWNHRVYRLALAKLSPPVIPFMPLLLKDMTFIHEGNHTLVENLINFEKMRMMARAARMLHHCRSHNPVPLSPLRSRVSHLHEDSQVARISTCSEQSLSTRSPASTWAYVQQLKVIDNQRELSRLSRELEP
EPAC2 ant val = Validation qHTS for antagonist of cAMP-regulated guanine nucleotide exchange factor 4 (EPAC2); Rap guanine nucleotide exchange factor 4 (Homo sapiens), Q8WZA2; EPAC2 Rap1B BODIPY-GDP exchange, fluorescence; Potency, µM (top dose mostly 112 µM), for inactives: top-dose activity, negative = inhibition, most hits filed as inhibitors; actives 1.7% (n = 16,000); AID 1645886, 2021;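 note: 100% = activation by cAMP agonist control; nearly all actives have a fitted effect of over 40% in size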
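Normalized against a 6.5 mM cAMP agonist control, compounds were tested on 100 nM EPAC2 exchanging Rap1B-bound BODIPY-GDP (250 nM) for 50 uM GDP. Fluorescence drop (ex 480, em 540 nm) was tracked at room temperature over 30 min at 5-min intervals.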
An asterisk follows results filed as active; i = inactive; ? = inconclusive; ! = not active in a repeat; [ ] = another dose, or the depositor's remark. Hits are enriched below; roughly 2.9% of the tested compounds scored in any of these assays. Calls come from the whole dose curve; as a rule, active = well fitted curve in the direction sought with a large enough effect; inconclusive = small, poorly fitted or top-dose-only effect, or another doubt; inactive = no such curve, though single readings can be large; an effect the other way counts as inactive or inconclusive. Unless noted, % is set by controls: 0 for no effect and ±100 for the full control effect; potency is the fitted concentration of half-maximal effect.

SMILES | EPAC1 ag val | EPAC2 ant val
CCCCCCC(C)(C)c1ccc([C@@H]2C[C@H](O)CC[C@@H]2CCCO)c(O)c1 | -53% | 28µM*
CCC1C2CC3C4N(C)c5ccccc5[C@]45CC(C2C5O)N3C1O (stereo not given in full) | 1% | -9%
CCc1cc(OC)c(C[C@@H](C)N)cc1OC | 4% | -3%[239 µM]
NCCc1cc(O)c(O)cc1O | 112µM* | -10%
CCN(CC)C(=O)[C@@H]1C=C2c3cccc4[nH]cc(c34)C[C@H]2N(C)C1 | 14% | 11%
C[C@]12CC[C@@H](O)C[C@H]1CC[C@@H]1[C@H]2CC[C@]2(C)C(=O)CC[C@@H]12 | -20% | 4%
CCC(=O)C(CC(C)N(C)C)(c1ccccc1)c1ccccc1 (stereo not given) | ? | 12%[239 µM]
CCC/C=C/C=C/C(=O)O[C@H]1/C(=C/C(=O)OC)C[C@H]2C[C@H]([C@@H](C)O)OC(=O)C[C@H](O)C[C@@H]3C[C@H](OC(C)=O)C(C)(C)[C@](O)(C[C@@H]4C/C(=C/C(=O)OC)C[C@H](/C=C/C(C)(C)[C@]1(O)O2)O4)O3 | -78% | -29%
Oc1c(Cl)c(Cl)c(Cl)c(Cl)c1Cl | -64% | 14µM*
COC(=O)/C(C)=C\CC12OC(C)(C)C3CC(C=C4C(=O)c5c(OC)c6c(c(CC=C(C)C)c5OC431)OC(C)(CCC=C(C)C)C=C6)C2=O (stereo not given) | -78% | -23%
COc1ccc2c3c([nH]c2c1)C(C)=NCC3 | ? | -8%
COc1ccc(CCN)cc1O | -2% | 0%
O=C1c2ccccc2C(=O)C1C(=O)C(c1ccccc1)c1ccccc1 | 21% | 79µM*
CC1=NCCc2c1[nH]c1cc(O)ccc21 | 79µM* | i
O=C1Nc2ccc(Cl)cc2C(c2ccccc2)=NC1O (stereo not given) | 3% | ?
CC(=O)OCC1=C(C(=O)O)N2C(=O)[C@@H](NC(=O)CCC[C@@H](N)C(=O)O)[C@H]2SC1 | -2% | ?
Clc1ccc(CSC(Cn2ccnc2)c2ccc(Cl)cc2Cl)cc1 (stereo not given) | 50µM*! | 45µM*!
CCCCC[C@@H](O)C1C(=O)OC(C)[C@H](O)/C=C/C=C/C=C/C=C/C=C(\C)C(O)C(O)C(O)C[C@H](O)C[C@H](O)C[C@H](O)C[C@H](O)C[C@@H]1O (stereo not given in full) | -13% | 38%
CCOC(=O)[C@]12Cc3cc(N(C)C)ccc3[C@H]1N(Cc1ccccc1)C(=O)c1ccccc12 | 29% | 79µM*
C[C@@H]1[C@H]2Cc3ccc(O)cc3[C@]1(C)CCN2C | 4% | 48%[453 µM]
CCOC(=O)[C@]12Cc3cc4c(cc3[C@H]1N(Cc1ccccc1)C(=O)c1ccccc12)OCO4 | 23% | ?
N[C@@H](CCl)C(=O)O | -8% | 9%
C=CCC1=C(C)C(OC(=O)C2C(C=C(C)C)C2(C)C)CC1=O (stereo not given) | -104% | -29%[239 µM]
CN1[C@H]2CC[C@@H]1[C@@H](C(=O)O)[C@@H](OC(=O)c1ccccc1)C2 | 3% | ?
Cc1c(C(=O)c2cccc3ccccc23)c2cccc3c2n1[C@H](CN1CCOCC1)CO3 | ? | -23%
SMILES | EPAC1 ag val | EPAC2 ant val
N#CC(C#N)=Cc1cc(O)c(O)c(O)c1 | -19% | 89µM*!
Cc1ccccc1-n1c(C)nc2ccccc2c1=O | -9% | 5%[239 µM]
O=C(O)c1ccccc1-c1c2cc(Br)c(=O)cc-2oc2[c]([Hg])c(O)c(Br)cc12 | ? | i
O=c1oc2ccccc2c(O)c1C(CC(O)c1ccc(-c2ccc(Br)cc2)cc1)c1ccccc1 (stereo not given) | -14% | 79µM*
Cc1ccc2c(c1)[C@]13CCCC[C@@H]1[C@H](C2)N(C)CC3 | 20% | 4%
N#C/C(=C\c1ccc(O)c(O)c1)C(N)=S | -21% | ?
CCC(=O)O[C@H]1[C@@H](N2CCCCC2)C[C@H]2[C@@H]3CC[C@H]4C[C@H](OC(C)=O)[C@@H](N5CCCCC5)C[C@]4(C)[C@H]3CC[C@@]21C | 8% | -14%
CN[C@]1(c2ccccc2Cl)CCCCC1=O | 6% | -7%
CCCCC/C=C\C/C=C\C/C=C\C/C=C\CCCC(=O)Nc1ccc(O)cc1 | -70% | 32µM*
O=C1OC2(c3cc(Br)c(O)cc3Oc3c2cc(Br)c(O)[c]3[Hg])c2ccccc21 (stereo not given) | 40µM*! | i
CO/C=C(/C(=O)OC)c1ccccc1Oc1cc(Oc2ccccc2C#N)ncn1 | -96% | -17%[239 µM]
O=C1CN=C(c2ccccc2)c2cc(Cl)ccc2N1CC1CC1 | -16% | 22µM*
CC(=O)Oc1c2c(c(CC=C(C)C)c3c1C(=O)C1=CC4CC5C(C)(C)OC(C/C=C(\C)C(=O)O)(C4=O)[C@]15O3)OC(C)(CCC=C(C)C)C=C2 (stereo not given in full) | -207% | 71µM*
CC(=O)O[C@H]1C[C@H](O[C@H]2[C@@H](O)C[C@H](O[C@H]3[C@@H](O)C[C@H](OC4CC[C@@]5(C)[C@H](CC[C@@H]6[C@@H]5CC[C@]5(C)[C@@H](C7=CC(=O)OC7)CC[C@]65O)C4)O[C@@H]3C)O[C@@H]2C)O[C@H](C)[C@H]1O[C@@H]1O[C@H](CO)[C@@H](O)[C@H](O)[C@H]1O (stereo not given in full) | -12% | 1%
NC(=O)[C@H](Cc1ccccc1)NC(=O)[C@H](Cc1c[nH]c2ccccc12)NC(=O)[C@@H]1CCCN1C(=O)[C@@H](N)Cc1ccc(O)cc1 | -8% | 4%[11.4 µM]
Cc1ccc2c(c1)C1CN(C)CCC1N2 (stereo not given) | -33% | -5%
O=c1c2ccccc2[se]n1-c1ccccc1 | 8% | 40µM*!
